{"source": "PubChem BioAssay (NCATS)", "note": "Inconclusive results are not listed. Values without a mark were called inactive. Calls follow the shape of the dose curve; as a rule, active = well fitted curve in the direction sought with a large enough effect in the signal ratio, with a control signal flat (not every such curve was filed as active); inconclusive = small, poorly fitted or top-dose-only effect, or a change in a side signal; inactive = no such curve, though single readings can be large or run the other way; the % refers to the signal ratio."}
{"test": "qHTS Assay for Identification of Small Molecule Inducers of Hypoxia Response (AID 2120); also: 0% is about no effect", "settings": "hypoxia response reporter cells, beta-lactamase ratio readout; series mostly up to 104 µM; activation: at the top concentration", "method_in_brief": "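Cell-based qHTS for reporter induction: hypoxia response element controlled beta-lactamase in ME-180 cells. Compounds incubated 17 h at 37 degrees C; activity from blue/green (460/530 nm) ratio, inducers ranked by AC50.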", "units": {"activation": "%"}}
{"smiles": "C=CCn1c(=O)n(CC=C)c(=O)n(CC=C)c1=O", "activation": 1.21}
{"smiles": "Nc1nc(-c2ccccc2)cs1", "activation": 0}
{"smiles": "CCCCC/C=C/C=C/C=O", "activation": 0.302}
{"smiles": "Cc1ccc(C(=O)O)cc1", "activation": -0.302}
{"smiles": "CCC(=O)/C=C/C1C(C)=CCCC1(C)C", "note": "(stereo not given)", "activation": 0.342}
{"smiles": "O=C(O)c1ccccc1[N+](=O)[O-]", "activation": 0.244}
{"smiles": "Nc1cccc(N)c1", "activation": 0.609}
{"smiles": "CN(C)c1cccc(O)c1", "activation": 0.307}
{"smiles": "O=C(O)c1ccc(C(=O)O)cc1", "activation": 0.0488}
{"smiles": "NCCCCCCN", "activation": 0.987}
{"smiles": "CC(C)(C)OCC1CO1", "note": "(stereo not given)", "activation": 0.302}
{"smiles": "Cc1cc(C2(c3cc(C)c(O)cc3C)OS(=O)(=O)c3ccccc32)c(C)cc1O", "activation": -0.604}
{"smiles": "Cc1ccccc1C(=O)O", "activation": -0.389}
{"smiles": "CC(C)(C)OC=O", "activation": 0.809}
{"smiles": "COc1cccc(N)c1", "activation": 1.46}
{"smiles": "CCCCC(CC)CO", "note": "(stereo not given)", "activation": 0.79}
{"smiles": "O=[N+]([O-])c1ccccc1CCO", "activation": 0.302}
{"smiles": "COCCOC(=O)c1ccccc1C(=O)OCCOC", "activation": -0.604}
{"smiles": "O=C(O)c1cccc([N+](=O)[O-])c1", "activation": 0}
{"smiles": "CCCCCNCCCCC", "activation": -0.293}
{"smiles": "CCCCOCCOCCSC#N", "activation": 0.507}
{"smiles": "CC1(N)CCC(C(C)(C)N)CC1", "note": "(stereo not given)", "activation": 0.76}
{"smiles": "CCCCC(CC)CNCC(CC)CCCC", "note": "(stereo not given)", "activation": 1.67}
{"smiles": "Nc1nc(CC(=O)O)cs1", "activation": -0.483}
{"smiles": "N#Cc1ccccc1", "activation": -0.273}
{"smiles": "O=[N+]([O-])c1ccc(Cl)cc1Cl", "activation": -0.59}
{"smiles": "C=CCCCCCCC=C", "activation": 4.65}
{"smiles": "CC(O)COC(C)(C)C", "note": "(stereo not given)", "activation": -0.325}
{"smiles": "CC(C)C(C)C", "activation": 0.623}
{"smiles": "CCN(C(=O)N(CC)c1ccccc1)c1ccccc1", "activation": 1.91}
{"smiles": "O=C(O)c1ccc(CO)o1", "activation": -0.785}
{"smiles": "Cc1ccc(C)o1", "activation": 0.585}
{"smiles": "O=CNc1ccccc1", "activation": 0.181}
{"smiles": "NS(=O)(=O)O", "activation": -0.725}
{"smiles": "CC(=O)OCCC(C)C", "activation": 0.964}
{"smiles": "Cc1cccc(Br)c1", "activation": 0.604}
{"smiles": "NC(=S)NNC(N)=S", "activation": 0.614}
{"smiles": "Cc1cccc2cccnc12", "activation": 0.911}
{"smiles": "CC(=O)c1ccccn1", "activation": 14.4}
{"smiles": "CC1=C(/C=C/C(C)=C/C=C/C(C)=C\\C=O)C(C)(C)CCC1", "activation": 3.63}
